Screening data (PubChem BioAssay)
Epigenetic mod: derepresses silenced GFP locus in mouse C127i cells | mouse C127i GFP locus derepression, cytometry, 30 h | Potency, µM (series often up to 46.1 µM), for inactives: at the highest dose GFP derepression (activation) | hit rate 0.09% among 68,000 | AID 597; further: % of control where 0% means no effect
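Read-out is the number of GFP-positive cells, scored as fluorescent objects 20 to 120 um wide, reflecting derepression of a silenced CMV-GFP reporter in murine C127i cells after 30 h compound exposure at 37 C.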
Imprint erasure: induces erasure of genomic imprints in mouse ES cells; mouse ES Peg3-LacZ reporter, beta-gal luminescence, 40 h; Potency, µM (top dose mostly 60.7 µM), for inactives: at the highest dose activity change, positive = activation, most hits filed as activators; hit rate 0.02% among 110,000; further: potency means the concentration at half of the fitted maximal effect
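Imprint erasure is scored as LacZ activity from the silenced maternal Peg3 allele in feeder-free female ES cells cultured 40 h with LIF. Luminescence is normalized to in-plate negative controls and fitted to the Hill equation.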
UbGFP stabilizer: proteasome inhibitors stabilizing ubiquitin-GFP reporter | Potency, µM (highest dose often 45.9 µM), without a hit: at the highest dose activation (GFP accumulation), most hits filed as activators | Ubiquitin-GFP reporter cells, proteasome inhibition, GFP fluorescence; response scale: untreated = 0%, 10 µM MG-132 = 100% | 67,000 tested, under 10 active | AID 526; active means well fitted activation curve with a large enough effect, not every such curve was filed as active; inconclusive means small, poorly fitted or top-dose-only effect, or another doubt; inactive means no such curve, though single readings can be large or run the other way; further: potency means the concentration at half of the fitted maximal effect
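GFP accumulation read-out: laser plate cytometry counting ubiquitin(G76V)-GFP-expressing U2OS cells after 4 hr compound exposure at 37 °C. Titrations spanned 46 uM to 2.9 nM; 0% = basal, 100% = 10 uM MG-132; concentration-response curves fitted.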
p53ts 39C tox: kills p53ts cells at the nonpermissive temperature; H1299-p53A138V viability at 39C, ATP luminescence, 24 h; Potency, µM (titrated, usually from 46.1 µM), for inactives: at the highest dose activity change, negative = cell killing, hits mostly cytotoxic; hit rate 1.5% among 130,000; AID 902; further: potency means the concentration at half of the fitted maximal effect; on the % scale 0 is the no-effect control and ±100 the full control effect; nearly all actives have a fitted effect of over 55% in size
p53ts 32C tox: p53ts cell cytotoxicity, permissive temperature; H1299-p53A138V at 32C, ATP luminescence viability, 24 h; Potency, µM (top dose mostly 46.1 µM), for the others: at the top dose activity change, negative = cytotoxicity, hits mostly cytotoxic; hit rate 0.93% among 130,000;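 further: potency means the concentration at half of the fitted maximal effect; 0% = DMSO and -100% = full killing by reference compound; nearly all actives have a fitted effect of over 55% in size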
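ATP-content luminescence (ATPlite) read-out after 24 h compound exposure at 32C in H1299-p53A138V cells (600/well). Tested up to 46 uM. Normalized to DMSO (0%) and 100 uM tamoxifen (100% killing); Hill-fit AC50.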
HBB splice mod: modulators of hemoglobin beta chain splicing. Potency, µM (titrated, usually from 46.1 µM), for inactives: top-dose activation, actives largely listed as activators. hit rate 0.06% among 65,000. AID 925. HBB splicing reporter cell assay, activation; EGFP reporter with mutant IVS2-654 intron; response scale: normalised to 500 nM splice-correcting PNA; further: potency means the concentration at half of the fitted maximal effect; 0% is about no effect
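Compounds were applied for 2 days to HeLa EGFP-654 cells, 500/well in Optimem with 2% FCS. The reporter's EGFP is disrupted by mis-splicing of beta-globin intron IVS2-654. Readout: summed well GFP fluorescence from 488 nm laser scanning; reference was 500 nM antisense […] 654 PNA.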
Numbers without * were called inactive; ? = inconclusive; . = not tested or not shown; [ ] = remark or other dose. A selection: hits, their analogues and other compounds. The true share with any hit is near 1.6%. Unless noted, the call rests on the fitted dose curve; in most records, active means well fitted curve in the direction sought with a large enough effect; inconclusive means small, poorly fitted or top-dose-only effect, or another doubt; inactive means no such curve, though single readings can be large; an effect the other way counts as inactive or inconclusive.

SMILES	Epigenetic mod	Imprint erasure	UbGFP stabilizer	p53ts 39C tox	p53ts 32C tox	HBB splice mod
COc1ccc(-c2nnc(Nc3nc4c(OC)cccc4s3)o2)cc1	-3%	-19%	16%	13µM*	?	1%
COc1ccc(-c2cc(C(=O)NCCc3ccccc3)c3c(-c4ccccc4)[nH]nc3n2)cc1	.	-5%[10.9 µM]	.	13µM*	?	.
CCC(C(=O)NC1CCCCC1)n1c(SCc2cccc(C)c2)nc2ccncc21 (stereo unspecified)	.	-4%[10.9 µM]	.	10µM*	13µM*	.
COc1ccc(CCNC(=O)c2ccc3c(c2)N(Cc2ccc(F)cc2)C(=O)c2ccccc2S3(=O)=O)cc1OC	.	-15%[10.9 µM]	.	-9%	-3%	.
COc1cccc(NC(=O)c2ccc(CNS(=O)(=O)c3ccc4c(c3)C(C)(C)C(=O)N4C)cc2)c1	.	-14%[10.9 µM]	.	-5%	-5%	.
COc1ccc(NC(=O)CSc2nnc(NC(=O)NC3CCCCC3)s2)cc1OC	.	-8%[10.9 µM]	.	7.9µM*	10µM*	.
O=C(Nc1cccc2ncccc12)c1cc2ccccc2o1	0%	-14%	0%	0%	-5%	0%
COc1cccc2cc(C(C)=O)c(=O)oc12	0%	-3%	7%	1%	9%	0%
Cc1ccc(N2CCN(C(=O)c3cnn(-c4ccc(C)c(C)c4)c3C3CCNCC3)CC2)c(C)c1	.	1%[10.9 µM]	.	20µM*	-5%	.
CCN1CCN(CCCNC(=O)c2cc3c(s2)-c2ccccc2OC3)CC1	.	-4%[10.9 µM]	.	-26%	-19%	.
CCOc1ccc(C(=O)Nc2nnn(CC)n2)cc1	9%	-80%	2%	13µM*	10µM*	.
COC(=O)c1c(SCC(=O)Nc2cc(OC)cc(OC)c2)[nH]c2ccc(C)cc2c1=O	.	-5%[10.9 µM]	.	5µM*	-6%	.
Nc1ccc2oc(-c3ccccc3Br)nc2c1	.	-20%[10.9 µM]	.	13µM*	13µM*	.
COc1ccc(-c2nc3ccccc3s2)cc1NC(=O)c1ccc(C#N)cc1F	.	-15%[10.9 µM]	.	20%	-9%	.
CC(C)c1ccc2c(c1)CC[C@H]1[C@](C)(CN)CCC[C@]21C	.	-74%	.	16µM*	?	-1%
Cc1cccc(C(=O)Nc2cccc(C(=O)OCc3cc(=O)n4nc(C(C)C)sc4n3)c2)c1	.	-6%[10.9 µM]	.	-12%	1%	.
CCOc1ccc(N2C(=O)CC(SCCN)C2=O)cc1 (stereo unspecified)	0%	.	-1%	13µM*	13µM*	.
COc1ccc(N(Cc2ccccc2)C(=O)c2nc(SC)ncc2Cl)cc1	.	-12%[10.9 µM]	.	-14%	3%	.
CN1C(=O)CSc2ccc(NC(=O)N3CCc4ccccc43)cc21	2%	-45%	6%	?	10µM*	1%[57.5 µM]
O=C(Nc1ccc(CN2CCCCC2)cc1)c1ccc2c(c1)OCO2	-3%	-28%	4%	-15%	-7%	0%
CC1=C(C(=O)OC2CCCCCC2)C(c2cccc(Cl)c2)CC(=O)N1 (stereo unspecified)	.	-13%[10.9 µM]	.	20µM*	-19%	.
Cc1ccc(S(=O)(=O)c2c(C)nn(C(C)(C)C)c2OC(=O)c2ccco2)cc1	-1%	-19%	11%	25µM*	?	-1%
Cc1cccc(NC(=O)CSc2nnc3[nH]c(=O)cc(C)n23)c1C	.	14%[10.9 µM]	.	10%	-7%	.
O=C(CSc1nnc2[nH]c(=O)cc(-c3ccccc3)n12)Nc1cc(C(F)(F)F)ccc1Cl	.	16%[10.9 µM]	.	1.3µM*	0.63µM*	.
COc1ccc(/C=N/NC(=O)c2ccc3c(c2)OCCO3)cc1[N+](=O)[O-]	.	.	.	-4%	.	.
CCCCN(CCCNC(=O)c1cc(Nc2cccc(SC)c2)nc2ccccc12)Cc1ccccc1	.	-31%[10.9 µM]	.	4.5µM*	-16%	.
Cc1ccc(-n2nc(C(=O)Nc3ccc(C)c(F)c3)c3c4ccccc4n(C)c3c2=O)cc1	.	21%[10.9 µM]	.	16%	5%	.
O=C(COc1ccc([N+](=O)[O-])cc1)NCC1(N2CCOCC2)CCCCC1	.	-4%[10.9 µM]	.	6%	-1%	.
